Compound activity (PubChem BioAssay)
The full list was thinned out, with hits kept by preference.
KDM5B inhibitor: KDM5B demethylase inhibition | Q9UGL1 | KDM5B demethylase, FDH-coupled NADH fluorescence (FDH is formaldehyde dehydrogenase) | Potency, µM (highest dose often 57.7 µM), actives largely listed as inhibitors | hit rate 2.6% among 220,000; active = well fitted inhibition curve with a large enough effect; also: nearly all actives have a fitted effect of over 70% in size
Target sequence (Q9UGL1 whole entry, looked up): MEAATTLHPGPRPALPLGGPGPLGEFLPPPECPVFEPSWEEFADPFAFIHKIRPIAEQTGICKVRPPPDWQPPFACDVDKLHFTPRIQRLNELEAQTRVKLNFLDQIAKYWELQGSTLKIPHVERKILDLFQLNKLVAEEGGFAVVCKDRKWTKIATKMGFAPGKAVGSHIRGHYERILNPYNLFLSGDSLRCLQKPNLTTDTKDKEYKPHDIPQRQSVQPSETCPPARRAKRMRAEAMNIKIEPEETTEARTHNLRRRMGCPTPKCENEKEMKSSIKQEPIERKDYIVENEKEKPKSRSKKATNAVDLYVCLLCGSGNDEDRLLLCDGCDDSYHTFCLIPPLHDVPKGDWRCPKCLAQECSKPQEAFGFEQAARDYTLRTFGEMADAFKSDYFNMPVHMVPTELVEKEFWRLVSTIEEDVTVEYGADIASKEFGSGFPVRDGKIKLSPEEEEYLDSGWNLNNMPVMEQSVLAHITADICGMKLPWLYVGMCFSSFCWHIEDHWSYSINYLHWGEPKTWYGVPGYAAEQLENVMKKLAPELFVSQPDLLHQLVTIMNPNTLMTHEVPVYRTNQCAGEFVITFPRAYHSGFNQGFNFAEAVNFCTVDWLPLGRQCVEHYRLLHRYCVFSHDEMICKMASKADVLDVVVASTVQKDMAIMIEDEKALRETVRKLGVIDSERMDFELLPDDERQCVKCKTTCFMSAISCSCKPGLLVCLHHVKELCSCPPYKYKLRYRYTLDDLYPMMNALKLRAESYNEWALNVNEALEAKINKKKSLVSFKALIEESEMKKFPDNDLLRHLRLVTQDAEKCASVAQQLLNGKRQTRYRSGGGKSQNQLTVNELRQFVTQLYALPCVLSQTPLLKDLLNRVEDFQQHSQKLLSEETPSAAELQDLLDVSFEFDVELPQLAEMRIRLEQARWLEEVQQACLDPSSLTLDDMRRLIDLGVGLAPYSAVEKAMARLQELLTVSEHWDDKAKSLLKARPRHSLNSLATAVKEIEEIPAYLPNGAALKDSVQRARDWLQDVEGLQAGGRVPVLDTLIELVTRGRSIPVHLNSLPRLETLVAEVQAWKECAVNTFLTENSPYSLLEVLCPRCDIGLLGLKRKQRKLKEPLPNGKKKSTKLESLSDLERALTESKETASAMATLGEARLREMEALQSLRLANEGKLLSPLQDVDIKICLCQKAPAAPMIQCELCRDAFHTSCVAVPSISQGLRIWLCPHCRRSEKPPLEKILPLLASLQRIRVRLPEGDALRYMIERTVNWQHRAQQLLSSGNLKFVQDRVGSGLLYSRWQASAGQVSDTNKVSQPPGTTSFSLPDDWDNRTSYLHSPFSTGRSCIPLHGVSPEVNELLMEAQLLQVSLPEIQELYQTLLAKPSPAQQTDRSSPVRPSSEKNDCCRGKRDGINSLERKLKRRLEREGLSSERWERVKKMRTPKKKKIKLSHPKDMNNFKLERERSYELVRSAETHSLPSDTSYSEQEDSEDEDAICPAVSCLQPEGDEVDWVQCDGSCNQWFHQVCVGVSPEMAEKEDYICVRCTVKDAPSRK
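Inhibition is measured as reduced NADH fluorescence generation from FDH coupling to formaldehyde release. Truncated KDM5BΔAP at 200 nM final acts on H3K4me3 peptide (12.5 µM in substrate mix) in pH 7.5 HEPES buffer with Tween-20, 30 min, room temperature.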
Hits are given with their value; – = inactive.

SMILES | KDM5B inhibitor
CN1CCN(C2CCN(Cc3ccccn3)C2=O)CC1 (stereo not given) | –
CNC(=O)[C@@H]1CN(S(=O)(=O)c2ccc(F)c(C)c2)C[C@H]1C1CCN(C)CC1 | 22µM
O=C(NCc1nnc2ccc(-c3ccc(F)cc3)nn12)c1ccc(Cl)s1 | 28µM
CNC(=O)[C@@H]1CN(C(=O)c2nccc3ccccc23)C[C@H]1COC | –
O=C(Cc1c[nH]c2ncc(-c3cccc(OC(F)(F)F)c3)cc12)NCc1cccnc1 | 28µM
CC(C)c1nc2c(c(-c3ccc(Cl)cc3)n1)CCN(Cc1cccnc1)CC2 | –
CC/C(=N\NC(N)=O)C1CC(C(C)C)CC=C1C (stereo not given) | –
O=C(Nc1nc2ccccc2s1)C1CC(=O)N(c2n[nH]c3cccc(F)c23)C1 (stereo not given) | –
Cc1cc(NC(=O)CN2C(=O)NC(c3ccccc3Cl)C3=C2COC3=O)ccc1Br (stereo not given) | –
CCN(CC)c1ncccc1CNC(=O)c1c(C)noc1C | –
Cc1oc2ccn(Cc3ccc(F)cc3)c(=O)c2c1C(=O)N1CCN(c2ccccn2)CC1 | 22µM
CCn1cc(C(=O)N2CCCC(C(=O)Nc3cccc(-c4cc5ccccc5[nH]4)c3)C2)cn1 (stereo not given) | 28µM
CC(=O)c1c(C)[nH]c(-c2csc(CC(=O)Nc3ccc(C)cc3)n2)c1C | –
CSc1ccc(C2c3[nH]c4ccccc4c3CCN2C(=O)CCc2ccccc2)cc1 (stereo not given) | –
Cc1ccc(C(=O)N(Cc2ccco2)Cc2ccco2)cc1 | –
Cc1ccc(CN2Cc3[nH]cnc3C[C@H]2C(=O)N2CCC(Cc3ccccc3)CC2)cc1 | –
CCc1nnc(CN(C)c2cc(C3CC(O)C3)nc(N)n2)o1 (stereo not given) | –
CC(=O)N1CCN(C(=O)c2ccc3c(c2)NC(C)(COc2cccnc2)CO3)CC1 (stereo not given) | –
O=C(NCCC(=O)N1CCN(c2ncccn2)CC1)c1ccc(F)cc1F | –
Cc1ccc(C(=O)N2CCCn3cc(-c4ccccc4F)nc32)cn1 | –
COc1cc(F)ccc1-c1ccnc2ncnn12 | 25µM
CCCNC(=O)N(C1CCOCC1)C1CCN(C(=O)c2cnccn2)CC1 | –
COC(=O)[C@@H]1Cc2c([nH]c3ccccc23)[C@H]2C[C@H](NCCNC(C)=O)C[C@@H](c3ccc(C(F)(F)F)cc3)N21 | 10µM
Cc1ccc(-c2nn(Cc3ccccc3)cc2C(=O)N2CCN(CCO)CC2)cc1C | –
CCc1ccc(C(=O)N2CCn3nc(C(O)c4ccccc4)cc3C2)s1 (stereo not given) | –
SMILES | KDM5B inhibitor
Cc1ccc(S(=O)(=O)N2CCN(C(=O)Cc3ccccc3)CC2)cc1C | –
Cn1ccc2ccc(-c3nc(C4CCOC4)no3)cc21 (stereo not given) | –
COc1ccc2[nH]c(C(=O)N(C)Cc3ccccc3)c(C)c2c1 | –
COC(=O)CNC(=O)c1nc(-c2ccc(Cl)cc2)c2ccccn12 | 20µM
COc1ccc(NC(=O)N2CCc3nc4cc(-c5ccccc5)[nH]n4c(=O)c3C2)c(C)c1 | 10µM
COc1ccc(CN2C(=O)[C@@H]3C[C@@H](CN3Cc3cccnc3)Oc3ccccc32)cc1 | –
CCCNC(=O)C1CC(=O)N(c2n[nH]c3cccc(F)c23)C1 (stereo not given) | –
CCOc1ccc2nc(N3CCN(C(=O)CS(=O)(=O)c4ccc(F)cc4)CC3)sc2c1 | –
CCC1CN(S(=O)(=O)c2cc(-c3onc(C)c3C)ccc2C)c2cc(Cl)ccc2O1 (stereo not given) | –
CC(=O)N1CCCC2(C1)CN(C)c1ccc(C(=O)NCCOc3ccccc3)cc12 (stereo not given) | 32µM
COc1ccc(C(C)NC(=O)c2c(C)noc2C)cc1OC (stereo not given) | –
COc1cccc(NC(=O)[C@@H]2C[C@@H](c3ccc(F)cc3)N(Cc3ccccc3)C2)c1 | –
Cc1nn(-c2ccc(C(C)(C)C)cc2)c(C)c1[C@@H]1C=C[C@@H](NC(=O)NCc2ccccc2)C1 | 32µM
Cc1ccc(N2C(=O)c3cccc4c(N)ccc(c34)C2=O)c2cccnc12 | –
Cn1cc(S(=O)(=O)NC2CC(c3cc(N4CCC(O)C4)ncn3)C2)cn1 (stereo not given) | –
COc1cccc(N2CCN(C(=O)c3cnc4c(C)cccn4c3=O)CC2)c1 | –
COc1ccc(F)cc1NC(=O)C1CCN(c2nc(-c3ccc(OC)c(OC)c3)no2)CC1 | –
Cc1cc(S(=O)(=O)N(C)CC2CCOCC2)ccc1Cl | –
Cn1cc(-c2ccc(O)c(F)c2)c2nc(COc3ccc(Cl)cc3)cn2c1=O | 20µM
CC[C@@H]1[C@@H](NC(=O)CSCc2ccccc2Cl)[C@@H]2CCO[C@H]12 | –
CCc1noc(-c2ccn3c(CNC(=O)c4ccc(OC)cc4)nnc3c2)n1 | 14µM
CC(C)[C@H](NC(=O)OC(C)(C)C)C(=O)N/N=C/c1ccc2nccnc2c1 | –
O=C(NCc1noc2ccccc12)Nc1ccc(F)cc1F | –
CC1(CCCCc2ccccc2)COc2ccc(C(=O)NCc3ccncc3)cc2N1 (stereo not given) | 32µM
COc1cccc(C(=O)NCC2CCCN(Cc3ccn[nH]3)C2)c1OC (stereo not given) | –
SMILES | KDM5B inhibitor
COc1ccc(N2CC3CCC(C2)N3C(=O)c2ccncc2)cc1 | –
COc1ccc(-c2ccnc3ncnn23)c(F)c1 | 28µM
O=C(CCCN1CCCCC1=O)N[C@@H]1[C@@H]2CCO[C@@H]2[C@@H]1C1CCCC1 | –
CCOC(=O)CSc1n[nH]c(=S)s1 | –
COc1ccc(-c2nc3cc(C)ccc3cc2CN2CCN(C(C)=O)CC2)cc1 | –
CCCN1C(C(C)=O)=C(OC(=O)c2ccccc2)c2ccccc2S1(=O)=O | –
COCc1ccc2c(c1)c(OC(C)(C)C(=O)NCc1ccncc1)nn2Cc1ccccc1 | –
COc1cccc(-n2ccnc2SCC(=O)Nc2cccc3ccccc23)c1 | –
COc1ccc(-c2noc([C@@H]3Cc4nc[nH]c4CN3Cc3ccccc3)n2)cc1 | –
Cc1nc(-c2c3n(c(=O)n(Cc4cccc(Br)c4)c2=O)CCCCC3)no1 | –
COc1ccccc1-c1nc2nccc(-c3ccccc3)n2n1 | –
CC(C)c1noc(-c2cn(C3CCN(C(=O)COc4ccccc4)CC3)nn2)n1 | –
C[S+](=O)([O-])c1ccc(-c2cnc3n[nH]c(-c4ccc5c(c4)OCO5)c3n2)cc1 | –
CCc1nc(CN2CCOc3c(O)cc(-c4nc(C)cnc4C)cc3C2)no1 | –
CN1C(=O)Cc2cc(C(=O)NC3CCN(Cc4ccccc4)CC3)ccc21 | –
COc1ccc2c(c1)CCN=C2C[C@H]1CN(C(=O)C(C)(C)C)CC[C@H]1CC(=O)O | –
Cc1ccc(C2C(C(=O)c3cccs3)=C(O)C(=O)N2c2ccc(S(N)(=O)=O)cc2)cc1 (stereo not given) | –
CC1(C(=O)NCC2CC2)CCc2cnc(Nc3ccccc3)nc21 (stereo not given) | –
Cc1nn(-c2ccc(C(C)C)cc2)c(C)c1[C@@H]1C=C[C@@H](NC(=O)NCc2ccccc2)C1 | –
COc1ccc(-c2nc(NC(=O)c3ccc(C)c(F)c3)n[nH]2)cc1OC | –
